Compounds with a hit are over-represented: about 27% of the library has one in this group of screens.
Cav3 T inh = inhibitors of human Cav3.2 T-type calcium channel; AID 449739; B-score at 10 µM; Cav3.2-expressing cells, Fluo-4 calcium fluorescence FDSS; hits give low values; O95180; 100,000 tested, 4% active;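 active means single-dose well whose peak fluorescence ratio is a statistical outlier from its plate by either plate-standardised score or position-corrected B-score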
CYP2C9 inhib = inhibitors of human CYP2C9 | P11712 | CYP2C9 Supersomes, luciferin-H conversion, luminescence | inhibition, % at 5 µM | 96,000 tested, 20% active;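 active means blocking of liver enzyme CYP2C9 beyond about 50% at 5 µM, limit read from the data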
Target sequence (P11712 whole entry, looked up): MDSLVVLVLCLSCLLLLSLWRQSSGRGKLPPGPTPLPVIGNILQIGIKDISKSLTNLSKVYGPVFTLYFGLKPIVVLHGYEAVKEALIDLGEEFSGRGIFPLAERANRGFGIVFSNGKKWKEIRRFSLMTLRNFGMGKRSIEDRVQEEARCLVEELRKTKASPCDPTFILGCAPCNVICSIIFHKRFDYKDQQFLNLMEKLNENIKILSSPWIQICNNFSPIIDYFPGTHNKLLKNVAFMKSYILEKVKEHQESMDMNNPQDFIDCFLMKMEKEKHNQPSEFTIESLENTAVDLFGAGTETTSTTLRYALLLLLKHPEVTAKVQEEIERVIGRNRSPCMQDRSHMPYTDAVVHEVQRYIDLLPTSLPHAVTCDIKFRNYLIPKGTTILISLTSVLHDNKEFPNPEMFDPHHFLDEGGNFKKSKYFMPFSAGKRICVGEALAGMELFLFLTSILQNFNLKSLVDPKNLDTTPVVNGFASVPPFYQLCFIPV
CYP2C19 inh = human CYP2C19 inhibition; P33261; CYP2C19 Supersomes, luciferin-H EGE luminescence, 30 min; inhibition, % at 5 µM; 96,000 tested, 21% active;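 active means CYP2C19 inhibition above a set limit at 5 µM in the primary screen, cut at about 50% in these data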;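 further: plate controls were negative control wells for no effect and 2.5 mM tranylcypromine positive control for full effect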
CYP2C9 activ = activators of human CYP2C9; P11712; recombinant CYP2C9, luciferin-H conversion, luminescence; hits give high values; factor 1 = untreated enzyme, 0 = blocked; activation factor at 5 µM; 96,000 tested, 1.4% active; AID 1024;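 active means activation factor of 2 or more for CYP2C9 at a 5 µM dose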;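 further: 0 = sulfaphenazole-blocked wells and 1 = vehicle-only wells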
CYP2C19 act = activators of human cytochrome P450 2C19; activation factor at 5 µM; AID 1025; recombinant CYP2C19, luciferin-H EGE luminescence; hits give high values; 0 = fully inhibited enzyme, 1 = untreated enzyme; P33261; 96,000 tested, under 10 active;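 active means activation factor of at least 2 at 5 µM in the primary screen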;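 further: 0 = wells with 2.5 mM tranylcypromine and 1 = vehicle-only wells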
Numbers without * were called inactive; / = not tested or not shown.

SMILES	Cav3 T inh	CYP2C9 inhib	CYP2C19 inh	CYP2C9 activ	CYP2C19 act
CC1(C)C=C(c2ccc(O)cc2)CC(C)(C)N1	0.21	2	0	1	1
CN1C(=O)NC(NC(=O)c2ccncc2)(C(F)(F)F)C1=O (stereo unspecified)	0.51	-5	-1	1	1
COc1ccc(NC(=O)CSc2nnc(Cc3cccs3)n2-c2ccc(C)cc2)cc1	-5.3*	51*	73*	0.5	0.3
Cc1sc2nc(C)n(/N=C/c3ccccc3)c(=O)c2c1C	-0.25	-3	77*	1	0.2
CCOC(=O)CSc1n[nH]c(NC(=O)c2ccccc2)n1	0.33	-3	40	1	0.6
O=C1CC(N(C(=O)c2ccco2)c2cccc(Cl)c2)C(=O)N1c1cccc(Cl)c1 (stereo unspecified)	-2.3	92*	91*	0.1	0.1
Cc1nc(N2CCC3(CC2)OCCO3)c2nnn(Cc3ccccc3F)c2n1	-0.29	75*	69*	0.2	0.3
O=S(=O)(C/C(=C/CO)S(=O)(=O)c1ccccc1)c1ccccc1	/	20	36	0.8	0.6
N#Cc1cc2c(nc1SCc1ccccc1)CCCCC2	-0.81	16	14	0.8	0.9
CCOC(=O)CSc1nnc(CNC(=O)Cc2ccccc2)n1C	0.65	-12	-12	1.1	1.1
COc1ccc(-n2c(SCC(=O)Nc3ccccc3)nc3c(c2=O)SCC3)cc1	0.9	33	42	0.7	0.6
COCOc1ccc(C=O)cc1OCOC	0.19	/	/	/	/
COc1cccc(OCCSc2nnc3sc4ccccc4n23)c1	-1.1	-85	50*	1.9	0.5
CN(C)C(=O)NC(Nc1ccc(Cl)cc1Cl)C(Cl)(Cl)Cl (stereo unspecified)	-2.1	65*	87*	0.3	0.1
CCOC(=O)C1CCc2sc(N)c(C#N)c21 (stereo unspecified)	0.7	-4	10	1	0.9
COc1ccc2[nH]cc(C3N4CC5(C)CN3CC(C)(C4)C5=O)c2c1 (stereo unspecified)	0.25	-9	22	1.1	0.8
CCn1cc(C(=O)N2CCN(Cc3ccc4c(c3)OCO4)CC2)c(=O)c2ccc(C)nc21	1.1	2	-4	1	1
CCCCNC(=O)c1sc2nc(C)cc(COC)c2c1-n1cccc1	/	44	36	0.6	0.6
Nc1n[nH]c2c1C1(CCCCC1)Cc1ccccc1-2	0.028	33	58*	0.7	0.4
CC(=O)Nc1ccc(NS(=O)(=O)c2ccc3ccccc3c2)cc1	-0.33	75*	99*	0.3	0
Cc1onc(-c2ccccc2Cl)c1C(=O)OCn1nnc2ccccc2c1=O	-0.51	4	33	1	0.7
CCn1c2ccccc2c2cc(NC(=O)CSc3nnc(-c4ccccc4OC)n3N)ccc21	-3.2	58*	94*	0.4	0.1
Cc1ccc(NC(=O)CNc2ccc(OC(C)C)cc2)cc1	-0.46	70*	33	0.3	0.7
CCC(OC(=O)CCc1nc2ccccc2[nH]c1=O)C(=O)c1ccccc1 (stereo unspecified)	-0.77	79*	99*	0.2	0
COCCn1c(C)cc(C(=O)COC(=O)c2ccc(N3CCCC3=O)cc2)c1C	0.15	-15	6	1.2	0.9
SMILES	Cav3 T inh	CYP2C9 inhib	CYP2C19 inh	CYP2C9 activ	CYP2C19 act
O=C(CSc1ncnc2c1oc1ccccc12)Nc1cccc(C(F)(F)F)c1	/	4	-17	1	1.2
CC(=O)c1cccc(NC(=O)CCNS(=O)(=O)c2cccc3nsnc23)c1	0.15	-9	5	1.1	0.9
COc1ccc(OCCCc2c(C)n[nH]c2C)cc1	/	69*	85*	0.3	0.2
Cc1ccc(-c2nn3c(-c4ccco4)nnc3c3ccccc23)cc1S(=O)(=O)N1CCOCC1	/	17	6	0.8	0.9
Cc1ccc(C2CC2C(=O)NNC(=S)Nc2cccc(C)c2)cc1 (stereo unspecified)	-8.7*	/	/	/	/
O=C1N(CC(=O)N2CCc3ccccc32)CCN1Cc1ccccc1Cl	-3.5*	-204	25	3*	0.7
CCCN(CCC)S(=O)(=O)c1ccc(NC(=O)COc2ccccc2)cc1	-3.2	99*	87*	0	0.1
COc1ccc2nc(SCc3cccnc3)c(C#N)cc2c1	-0.18	49	39	0.5	0.6

Screens from PubChem BioAssay.
